Compound activity from PubChem BioAssay.
EPAC1 ag = agonists of human EPAC1 | O95398 | AID 720707 | 0.073% of 360,000 active | Potency, µM (doses to about 154 µM), for the others: top-dose activation, hits mostly activators | EPAC1 agonist qHTS, biochemical assay; response scale: 100% = response to 6.5 mM cAMP; also: nearly all actives have a fitted effect of over 60% in size
Target sequence (O95398 whole entry, looked up): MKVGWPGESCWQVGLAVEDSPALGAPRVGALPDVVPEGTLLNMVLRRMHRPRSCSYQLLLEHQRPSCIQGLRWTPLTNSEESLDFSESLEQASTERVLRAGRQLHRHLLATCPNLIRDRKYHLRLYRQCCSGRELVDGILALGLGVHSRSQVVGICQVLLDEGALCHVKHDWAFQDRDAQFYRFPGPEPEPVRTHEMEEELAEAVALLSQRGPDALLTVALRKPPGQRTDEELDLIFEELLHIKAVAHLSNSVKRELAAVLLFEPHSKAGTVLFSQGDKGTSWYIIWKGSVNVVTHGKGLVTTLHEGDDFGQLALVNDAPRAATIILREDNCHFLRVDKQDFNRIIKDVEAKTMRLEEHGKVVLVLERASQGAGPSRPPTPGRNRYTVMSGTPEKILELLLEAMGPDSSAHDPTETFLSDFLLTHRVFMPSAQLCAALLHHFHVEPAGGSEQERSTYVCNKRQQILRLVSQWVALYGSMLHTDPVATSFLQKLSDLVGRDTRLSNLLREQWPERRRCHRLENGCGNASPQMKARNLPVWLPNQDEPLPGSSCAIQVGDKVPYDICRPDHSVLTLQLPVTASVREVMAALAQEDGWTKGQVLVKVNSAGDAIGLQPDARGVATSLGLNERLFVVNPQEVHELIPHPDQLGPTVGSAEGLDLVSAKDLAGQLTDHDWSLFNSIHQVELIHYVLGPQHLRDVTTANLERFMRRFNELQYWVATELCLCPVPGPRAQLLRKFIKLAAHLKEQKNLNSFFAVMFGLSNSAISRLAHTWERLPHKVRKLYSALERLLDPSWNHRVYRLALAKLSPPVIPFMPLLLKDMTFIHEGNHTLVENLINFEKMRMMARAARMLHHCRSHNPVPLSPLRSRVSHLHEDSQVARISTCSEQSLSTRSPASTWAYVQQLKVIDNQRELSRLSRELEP
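Compounds were pinned as a concentration titration into mixtures of EPAC1 (100 nM), BODIPY-GDP-loaded Rap1B (250 nM) and GDP (50 uM). After 5 min at room temperature, fluorescence was followed for 30 min; activity was scaled to 6.5 mM cAMP.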
EPAC1 antag = blocks human EPAC1 exchange factor. O95398. EPAC1 GEF assay, Rap1b-BODIPY-GDP exchange fluorescence. Potency, µM (highest dose often 115 µM), for the others: at the top dose activity change, negative = inhibition, actives largely listed as inhibitors. 0.14% of 360,000 active. AID 720709;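 also: plate controls were vehicle for no effect and positive control for full effect; nearly all actives have a fitted effect of over 50% in size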
VDR inh = vitamin D3 receptor (human) inhibition. VDR-SRC2-3 peptide fluorescence polarization, 2 h. Potency, µM, for inactives: max response, negative = inhibition, hits mostly inhibitors. 0.93% of 400,000 active. AID 504847; also: % is scaled to controls: 0 for no effect and ±100 for the full control effect
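Compounds are added to VDR with labelled SRC2-3 coactivator peptide and held 2 h at room temperature. Inhibition of the VDR–peptide interaction is then read as a change in fluorescence polarization.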
EPAC2 antagonist = antagonists of human EPAC2; Q8WZA2; Potency, µM (titrated, usually from 114 µM), for inactives: at the highest dose activity, negative = inhibition, actives largely listed as inhibitors; 0.18% of 360,000 active; AID 720708; EPAC2 GEF exchange of Rap1B-BODIPY-GDP, fluorescence; also: % is scaled to controls: 0 for no effect and ±100 for the full control effect; nearly all actives have a fitted effect of over 45% in size
USP1-UAF1 inh = inhibitors of human USP1/UAF1 deubiquitinase; O94782; recombinant USP1/UAF1, Ub-Rhodamine cleavage fluorescence; Potency, µM (doses to about 57.1 µM), without a hit: at the top dose activity change, negative = inhibition, hits mostly inhibitors; 0.23% of 390,000 active; AID 743255; also: % is scaled to controls: 0 for no effect and ±100 for the full control effect; nearly all actives have a fitted effect of over 60% in size
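USP1/UAF1 complex (1 nM) preincubated 15 min at room temperature with compound, then Ub-Rho substrate (150 nM final) added. Kinetic fluorescence at 480/540 nm over 6 reads at 60 s intervals; 50 mM HEPES pH 7.8, 0.5 mM EDTA, 0.1 mg/ml BSA, 1 mM TCEP, 0.01% Tween-20.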
EPAC2 ag = EPAC2 (human) agonism | Q8WZA2 | EPAC2 activation, biochemical qHTS; response scale: 100% = 6.5 mM cAMP response | Potency, µM (top dose mostly 154 µM), for the others: at the highest dose activation, actives largely listed as activators | 0.079% of 360,000 active; also: nearly all actives have a fitted effect of over 50% in size
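Nucleotide exchange monitored as fluorescence drop when BODIPY-GDP leaves Rap1B. Reaction: 100 nM EPAC2, 250 nM RAP1B-BODIPY-GDP, 50 uM GDP, room temperature, kinetic read over 30 min. Activity expressed relative to 6.5 mM cAMP.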
Starred values were filed as active, the others as inactive; ? = inconclusive; nt = no result given. Rows were chosen to be rich in hits. Some 1.2% of all compounds tested hit in one or more screens of this group. Calls follow the shape of the dose curve; as a rule, active = well fitted curve in the direction sought with a large enough effect; inconclusive = small, poorly fitted or top-dose-only effect, or another doubt; inactive = no such curve, though single readings can be large; an effect the other way counts as inactive or inconclusive. Potency is read from the fitted curve at half-maximal effect.

SMILES	EPAC1 ag	EPAC1 antag	VDR inh	EPAC2 antagonist	USP1-UAF1 inh	EPAC2 ag
O=c1c(-c2cccs2)nc2cnc(N3CCOCC3)nc2n1Cc1cccs1	nt	nt	1%	nt	nt	nt
CC(=O)Nc1n[nH]c(=S)s1	-7%	-12%	50µM*	-3%	-3%	11%
Nc1ncnc2c1ncn2[C@H]1O[C@@H](CSCC[C@@H](N)C(=O)O)[C@H](O)[C@@H]1O	nt	nt	1%	nt	nt	nt
O=C(NC1CCCCC1)Oc1cc2oc(=O)sc2cc1Br	7%	16%	45µM*	8%	-5%	1%
COc1ccc(CCn2nnnc2C2(c3ccc(C)cc3)CC2)cc1	nt	nt	-26%	nt	nt	nt
CN1/C(=C\C=C(/C#N)C(=O)Nc2ccccc2F)C(C)(C)c2ccccc21	?	16%	-7%	50%	-15%	100µM*
O=c1[nH]c(Nc2ccc(F)cc2)cc2ccccc12	0%	?	-13%	?	13µM*	19%
COc1ccc(/C=C/C(=O)c2cc(F)ccc2OC(=O)c2ccccc2)cc1OC	3%	-18%	40µM*	0%	-19%	10%
O=C(O)C1=C(OCc2ccc(F)c(F)c2)C(=O)NCC1	-5%	-2%	79µM*	5%	-16%	-13%
CC(=O)n1nnc2ccccc21	nt	nt	-7%	nt	nt	nt
COC(=O)c1cc2oc3ccccc3c2n1Cc1nc(-c2ccccc2Cl)oc1C	nt	nt	2%	nt	-13%	nt
Oc1c(C(c2ccccc2Cl)N2CCCC2)ccc2cccnc12 (stereo unspecified)	8%	-14%	?	-24%	-9%	13%
CCC[C@H]1C[C@H](C(=O)NC(C(C)Cl)C2O[C@@H](SC)C(OP(=O)(O)O)[C@@H](O)[C@@H]2O)N(C)C1 (stereo partly specified)	nt	nt	-16%	nt	nt	nt
CCCn1c(=O)n(C)c(=O)c2c(SCC(=O)NCc3ccco3)nc(C3CC3)nc21	-7%	-10%	2%	-16%	4%	10µM*
CN(C)CC(CCC(CN(C)C)C(=O)c1ccccc1)C(=O)c1ccccc1 (stereo unspecified)	8%	-10%	45µM*	-7%	-10%	15%
CC(C)[C@H](NC(=O)[C@H](CC(=O)O)NC(=O)CNC(=O)[C@@H](N)CCCN=C(N)N)C(=O)O	nt	nt	4%	nt	nt	nt
O=C(NCc1ccccc1Cl)c1ccccc1NC(=O)c1nsc2ccccc12	nt	nt	10%	nt	-7%	nt
CCN(CC)c1ccc(NC(=O)c2c(C)nn(-c3ccc(F)cc3)c2-n2cccc2)c(C)c1	nt	nt	-3%	nt	?	nt
COc1ccc(NC(=O)CN(C)C(=O)CNC(=O)c2ccc3ccccc3c2)cc1	2%	13%	6%	2%	-24%	-13%
CC1CCN(C(c2ccc(N(C)C)cc2)c2nnnn2C(C)(C)C)CC1 (stereo unspecified)	-7%	7%	50µM*	1%	-10%	-7%
CC1(C)CC(=O)C(C(c2ccncc2)C2C(=O)CC(C)(C)CC2=O)C(=O)C1	-7%	23%	10%	15%	-21%	5%
CC(C)(C)c1cc(/C=C(\C#N)C(N)=S)cc(C(C)(C)C)c1O	nt	nt	35µM*	nt	nt	nt
COc1ccccc1NC(=O)CSc1nc(-c2ccc(C(C)(C)C)cc2)c(C#N)c(=O)[nH]1	nt	nt	3%	nt	?	nt
c1cncc(CNc2cc(-c3ccoc3)ncn2)c1	nt	nt	22µM*	nt	nt	nt
CCCN1CCCc2cc(CN)ccc21	7%	-8%	28µM*	-1%	16µM*	9%
SMILES	EPAC1 ag	EPAC1 antag	VDR inh	EPAC2 antagonist	USP1-UAF1 inh	EPAC2 ag
Cc1ccccc1-c1ccc2ncnc(N3CCOCC3)c2c1	nt	nt	56µM*	nt	nt	nt
CC(C)CCOc1ccc(N)cc1	nt	nt	1%	nt	nt	nt
N#CC1=C(N)C2=CCCC[C@H]2[C@H](c2ccc(Br)cc2)C1(C#N)C#N	2%	8%	?	19%	-25%	3%
COc1cccc(Nc2ncc3nc(C)c(=O)n(CCC#N)c3n2)c1	nt	nt	2%	nt	nt	nt
O=c1c2ccccc2nc(-c2ccc(Cl)cc2)n1CCCOc1ccccc1F	nt	nt	-6%	nt	-11%	nt
Cc1ccccc1-c1nc2scc(CCNS(=O)(=O)c3ccccc3)n2n1	nt	nt	12%	nt	?	nt
COc1ccc(N2CSC3=C(C#N)C(c4cc(OC)ccc4OC)CC(=O)N3C2)c(OC)c1 (stereo unspecified)	1%	-19%	16µM*	-6%	?	9%
O=C1Nc2ccccc2C1=Nc1ccc(Cl)cc1	-6%	2%	?	2%	-19%	2%
Cc1ccc(-c2nc(=Nc3ccccc3)sn2-c2ccccc2)cc1	nt	nt	-4%	nt	nt	nt
C[C@H]1COC(=O)O1	nt	nt	3%	nt	nt	nt
COc1ccc(/C=C/C(=O)CC(O)(c2ccccc2)C(F)(F)F)cc1 (stereo unspecified)	1%	-17%	35µM*	-19%	-26%	13%
O=C(O)CN1C(=O)/C(=C\c2cccc(OCc3ccc(F)cc3)c2)SC1=S	-2%	-24%	45µM*	?	?	-6%
COC(=O)CCC(=O)OC1(C)C(=O)C2=CN(Cc3ccc(OC)cc3)C(c3ccc(OC)cc3)=CC2=C(Br)C1=O (stereo unspecified)	9%	3%	?	-5%	-22%	-2%
O=C1C2C3C=CC(CNS(=O)(=O)c4ccccc4)(O3)C2C(=O)N1c1ccc(Cl)cc1 (stereo unspecified)	-9%	3%	79µM*	8%	-13%	-5%
ON=C(c1ccccc1)c1ccc2c3c(cccc13)CC2	4%	6%	nt	14µM*	-28%	19%
CCOc1ccc2c(ccc(/C=C/c3cc(C)c4cccnc4c3O)[n+]2C)c1	63µM*	35µM*	10%	40µM*	-25%	?
COc1cc(N=c2ssnc2Cl)cc(OC)c1	0%	8%	20µM*	9%	-21%	6%
Cc1cccc(-n2nnnc2S(C)(=O)=O)c1	nt	nt	?	nt	-13%	nt
CSCC[C@H](NC(=O)CN)C(=O)N[C@@H](CC(=O)O)C(=O)N[C@@H](CO)C(=O)N[C@@H](CC(C)C)C(=O)N[C@@H](C)C(=O)N[C@@H](Cc1ccccc1)C(=O)N[C@@H](CO)C(=O)NCC(=O)NCC(=O)N[C@@H](CC(C)C)C(N)=O	nt	nt	4%	nt	nt	nt
